From the supplement of paper PMC10105736 come the findings set out here.

Common to all, as to experiment: MAPPIT interaction score (arbitrary units); higher = stronger binary interaction signal, active = hit call of the paper
In assay [1] the target is CG5174. As to conditions: MAPPIT configuration: N-N; pair source set: Curagen_high_conf.
In assay [2] the target is CG5062. The settings on record: MAPPIT configuration: N-N; pair source set: Curagen_low_conf.
Assay [3] deals with slmo. The settings on record: MAPPIT configuration: N-N; pair source set: Curagen_high_conf.
Assay [4] deals with CG5708. As to conditions: MAPPIT configuration: N-C; pair source set: screen_4.
Assay [5] has as its target Polr3F. As to conditions: MAPPIT configuration: N-C; pair source set: screen_3.
In assay [6] the target is hale. The settings on record: MAPPIT configuration: N-N; pair source set: screen_1.
Assay [7] has as its target pasi2. The settings on record: MAPPIT configuration: N-N; pair source set: Lit-BS-16.
For assay [8], the target named is CG5662. As to conditions: MAPPIT configuration: N-N; pair source set: screen_2.

Values without a mark were called inactive.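 Rule for the calls: active = MAPPIT score above the 99th percentile of random reference set scores in the same batch; inactive = at or below it.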
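Note: HEK293T cells with Epo stimulation, STAT-responsive firefly luciferase reporter, fold induction versus unstimulated cells divided by the larger fold induction of two negative controls lacking either bait or prey.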

B1: rad50 (protein)
chain: MSSIESLSIQGIRSFGTYADDLQSIKFSSPVTLILGENGCGKTTVVECLKYALTGECPPGSDRGKSFVHDPKIFGLNEVLAQIKMQVRDRRGAQVSICRTMKVSKKRNKMSFETMDSTINFLTGAGQSKREKQDSLSGRSVDIDVAISDFMGVSKAIINNVLFCHQEDSSWPLDESKKLKEKFDAIFGITEYNKALDKIIKLRKEAMEELKIKEANIKHVAYLKQEMEVKTLNLQKAQRKCDAIKAQCSECEEEMKPIEARLVEIRNVEFEIGKYQAQKVEMDTKHKNCKDQISTLTLKIKKPFRGTLDELDQEISNFDQRMLEMRQKRTEVEGDLSQIKRSSVAEQEKLGTQDRKHCLAKQRHQSELACRAQLLKRVKEFCRELHIPIDCDLVEQPEKMGEVLRDIEAMIITKHCEITEIVEQNEKADRSRQVKIDELRIELTKSEQSVTAQEKQRESSKRESETLGVEIKKIETSMQDLKKLEKEINEVNELYESATKNIDQQAIKDAIARKKASIAENQIQFKKLDEQLTFLGSMAKLVAECSLKQKELDKKNQEVHRVRSRHSDHFGKLFKEPITCNYRRSMQVVYEKLRREIQELNEKANTQKLKEQSYEIKRKNLISDISRMEKELKDSEELIYQKCRSTPYDDLLERSKTTISKLQFDHGALKSSEALYKKYIQKMDEEPSCPLCHHNMTSDEACDLTSELTDEIQKLPDNITRAEKALKAEQIKYENLLQLKPTILKVKELKDSLPQKKEELKKVEELLGDSVSEYETLIALIGEPTHNMELANSMMGDMSLLDEALKDSARLTKDLDLQKGQLPASYDSSVSMDDLQAEKSKVSKELETERKELESAQNAVQQQMDALNRLREKKNSLKDRQIHLREGLQSLPQLKERLEKLNSFLTTVASEISELKAKIQPLKLNLRAAIEEKERLKKSESEKLAQLNSKYNSYKSTDHDIQRLNKEAEDYAKLDLRNEIKKLDEIIMASKDKLRKLEAEISLKTDELETIKTECSNQQTVERDLKDNRELKQLEDKEAKLRESCQVLDKQLGNLDFHSVSKEKVNLTKQRDKATVRKGELLGQLGEIHSQVNKLQREIDEPRFKESLKNFRKANYEIEVTRLCIEDLGQYRLALEWALIQFHSEKMEMINRLIREYWRKIYRGNDIDYIQVKTDEVSSDASADRRKTYNYRVVQSKNYSEIEMRGRCSAGQRVLASLIIRLALAETFSSNCGVLALDEPTTNLDRANINSLCEALNCIVEERQSQSNFMLIIITHDENFVSSLGKITSYHRVFRNEECKSVIRRVEAGPSKKALIDQ
Take B1: in assay [1], the MAPPIT interaction score is 0.0423.

B2: IntS10 (protein)
chain: MPSQEENELYMVKEAQRLRKSDPCAAMAWIITAKTLYPNAFNLQYEAYLLERDAQNYEEAAKCFSAIATNFQNQHTELWQEINSLTNALRNENETTPEHEFYVKMYKHLTPEVQHNIFMHTINHSADNLERIYIYILMFNKFPKSAITQAPRLLEMLAEGMKTEPDLYQRILVEEVLPMIQNKPPELSPNLACRLYTSSLEFYLRQIMDESDTADAWKNIFKVLMICGQMMGWEPFLPFSKHVNQNVYWEKLVDILSGSPAGSSQVLFYATTLFIYSLHGYIRNCKLRIEDADVTHVLVEGFMEWSPEGDGSEVPSMEPPKFSLTTAISPELSKAFLHAAQCWQLLNTDQFQRDFSQLMLALPLAPWISRFLFDLAIYFGHRDEANKLMADMTTQSSLVQSLQILSLNLMQGSMTLQGFQCILKILSELPTTQGQLLENMSLKGHRHMVFLPLTRSALVQYCVGAIISRLSRKVFEPNVPDRLLGDILVLQQLNLLNDVLLTQQIFNLIKQRKSFNLRTLSTYIINIDLLEELSHIWNSQQEDNFELTSSPNSSGTPTATTVAGGSQSRRIGTRGADKGARDEFRAITRQQIARCNENVITLLANFINQEHLMLAQHIFGISQPVETIVIK
For the molecule B2, the MAPPIT interaction score in assay [2] was -0.102; in assay [3], 1.15.

B3: H2.0 (protein)
chain: MLLHESAASMEQSMPENLSTHMYGECEVNPTLAKCPDPVNVDHELPTKESCASTTIVSTSPTSATSTTKVKLSFSVDRLLGSEPEESHRQSSSSPSTKSCCDGSILACCSFPHCFSQANAESRRFGHATLPPTFTPTSSHTYPFVGLDKLFPGPYMDYKSVLRPTPIRAAEHAAPTYPTLATNALLRFHQHQKQQHQQHHHHQHHPKHLHQQHKPPPHNSTTASALLAPLHSLTSLQLTQQQQRFLGKTPQQLLDIAPTSPAAAAAATSQNGAHGHGGGNGQGNASAGSNGKRKRSWSRAVFSNLQRKGLEIQFQQQKYITKPDRRKLAARLNLTDAQVKVWFQNRRMKWRHTRENLKSGQEKQPSAVPESGGVFKTSTPSGDGTPQEALDYSSDSCSSVDLSEQADEDDNIEINVVE
In the case of B3, the MAPPIT interaction score is 2.81 in assay [4], 2.33 in assay [5], 0.405 in assay [6] and 2.43 in assay [7].

B4: CG9393 (protein)
chain: MEMQLGAMLYVYKGEYGLPSIDFECLRALCLLRFTRCPMDVQTSSNPLRSGAGKLPYLQIGNQKFAGYRQIKRVLDLEGYPIDAHLSTKQKHLSTAYANWVFTNLHAYYHYFLFGEPHNFDTTTRGLYAKRTPFPFNFYYPSSYQREACDVVQVMAGFDVNDKLDKHEGDYLVVNAKKVVNLLSRKLGRKVWFFGDTYSEFDAIVYSYLAIIFKIALPNNPLQNHIKGCQNLVNFINRITKDIFRIEGYSSVKLTKTPSGTEASLTASERKFLDSELNTKIVAGVGAVLAMGAFAAWRGIYNQLTTRSSTDYDGIDYEDDEMEEGLD
B4: the MAPPIT interaction score in assay [8] is 4.82 (active).
